# What was measured:
# Test in all cases: PBM binding z-score (relative to random genomic background probes); higher = stronger binding; sequences stand for … in GC…GCGATTGACAGCGTAGAATGAAGG
# [1] = test system: RARb homodimer (NR concentration 270 nM)
# Summary of the method: (§1)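 Custom Agilent 4×180K protein-binding microarrays carried double-stranded probes, each with a 34-nt variable region. These regions held direct-repeat seeds, single-nucleotide variants, half-site ablations and random human genomic background sequences. Ligand-free nuclear receptor dimers were incubated on the arrays for 1 h, antibodies against each partner (one per run) detected binding, and scanned fluorescence was regression-normalized. Binding z-scores take the random background probes as reference.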
# [2] = test system: RARg:RXRa (NR concentration 270 nM, RXRa partner concentration 90 nM)
# Summary of the method: as §1
# [3] = test system: RARg homodimer (NR concentration 270 nM)
# Summary of the method: as §1
# [4] = test system: RXRa DBDmut IVT, anti-RXR (DBD mutation: RXRa K156A/R161A, NR concentration 90 nM)
# Summary of the method: as §1
# [5] = test system: RXRa homodimer (NR concentration 180 nM)
# Summary of the method: as §1
# [6] = test system: THRa:RXRa (NR concentration 90 nM, RXRa partner concentration 90 nM)
# Summary of the method: as §1
# [7] = test system: THRa homodimer (NR concentration 90 nM)
# Summary of the method: as §1
# [8] = test system: VDR homodimer (NR concentration 270 nM)
# Summary of the method: as §1
Sequence,PBM binding z-score [1],PBM binding z-score [2],PBM binding z-score [3],PBM binding z-score [4],PBM binding z-score [5],PBM binding z-score [6],PBM binding z-score [7],PBM binding z-score [8]
TCGAGTAGGTTACGGGGGCATTGAGGGATGAAGA,2.27,3.47,2.72,1.71,2.66,2.97,1.39,3.13
TCTGCTAGGTCAACGATGGTCAGCGAATCTGCTA,3.42,4.03,4.75,0.927,2.57,3.15,0.707,-0.22
CCATGTAGGTTAAGGGGGTCATTCAGTTTGAAAG,4.05,5.03,3.85,2.37,5.74,3.87,2.67,6.01
CTCGAAAGGTCGTGGTCAGGTGAGTATACCAAAC,3.25,5.58,4.34,1.88,5.4,4.01,0.825,1.13
CATACAGGGTCATCTAGGCCAGAGTAGGGACGGC,3.37,5.16,4.85,3.17,5.72,3.6,1.37,3.3
ATATGTAGGTTATGGTCATTCAGAAAGTAGGGAA,1.22,1.16,1.22,0.958,1.32,1.05,0.5,0.656
TCGAGTAGGTTACGGGGGCATTCATGGATGAAGA,2.23,3.37,2.71,1.74,2.93,2.63,1.13,3.57
CGAACTAGGTCAAAGGACCGTGAAAGGCGACGTA,2.22,3.5,4.44,1.42,2.86,2.23,0.043,0.238
ATATGGAGGTTAGGGTCATTCAGAAAGTAGGGAA,3.98,4.17,2.98,2.42,5.24,4.27,3.55,3.4
GCTTACGGGTCAAAGGTTATAACATGAATAGAAT,3.48,6.91,4.77,2.43,9.77,4.13,0.296,1.8
CGATCTAGGTCACCAGGACAGTGAAGAGGTTGGA,3.47,4.36,5.15,1.35,3.32,3.44,2.13,0.435
CATCCAAGGTCAAAGGTCAGTGAAGAGATGACGG,5.65,8.8,7.95,4.08,10.2,4.93,2.74,4.15
CATACAGGGTCCGCTAGGCCAGAGTAGGGACGGC,-0.0807,-0.0159,0.424,-0.419,-0.247,-0.0805,-0.241,-0.213
CGAACTAGGTCAGAACAGGACAGTTAAGGATGAT,2.09,2.45,3.49,0.671,1.3,3.48,0.637,0.142
TAGCCTAGGTCATGGGCCTGTATACCACGCGAAC,3.34,4.47,4.67,0.485,3.9,3.23,1.31,0.584
GGTACGAGGGCAAAGTTGATAGCATCTGTCGACG,1.13,2.05,1.83,2.49,1.7,1.33,-0.0946,1.48
CTATGTAGGTTAAGGGGGTCATCCAGTTTGAAAG,4.02,5.27,4.17,2.11,5.94,3.97,1.94,4.9
ATCTCTAGGTAAAGTTCAGCGAAAGATCGATAGA,2.94,2.55,2.95,1.25,1.9,1.41,0.214,1.66
CTATGTAGGTTAAGGGGGTCAATCAGTTTGAAAG,3.94,5.13,4.33,1.67,5.67,3.81,1.49,4.34
CCTGCTAGGTCATGGTCAGGTAATCTACAGTATG,3.22,4.26,4.73,1.77,3.01,3.55,1.97,0.414
ATATATAGGTTAGGGTCATTCAGAAAGTAGGGAA,3.6,4.24,3.75,2.67,5.33,4.11,3.76,3.95
CGAAGTAGGTCAAAGGACAGTGAAAGGCGACGTA,3.05,4.15,4.75,1.19,3.67,2.1,-0.0786,0.382
CGAACTAGATCAAAGGACAGTGAAAGGCGACGTA,0.779,0.0763,0.823,-0.208,-0.0824,0.0238,-0.506,0.0452
TAGCCTAGGTCAGATCGGGCGAGTATACGCTATA,2.27,2.7,3.68,-0.51,1.44,3.15,-0.0987,-0.405
CTAACTAGGTCACGAAAGGTCAAAGTCGAATGAC,5.7,7.92,8.55,2.56,8.14,5.08,2.55,3.54
AATACAGGGTCACTAGGTCAGAGTAGGTACGAAT,4.58,6.39,6.22,2.99,6.66,3.92,2.23,3.55
CTATGTAGGTTAAGCGGGTCATTCAGTTTGAAAG,2.58,2.62,1.94,1.29,3.17,2.56,0.448,3.14
TCGAGTAGGTTACAGGGGCATTCAGGGATGAAGA,1.64,1.1,0.679,0.69,1.29,2.65,0.735,1.42

# Source: the supplement of paper PMC6555819
